# Shiga toxin inh = inhibitors of Shiga toxin in Vero cells | Vero cells, Shiga toxin protein synthesis inhibition reporter | inhibition, % at 38.7 µM | hit rate 9.2% among 290,000 | AID 2315; in the data active = inhibition mostly above about 28%, no sharp cut-off; inactive = mostly below about 43%
# Cycloheximide cs = affects cycloheximide protein synthesis inhibition readout, counter-screen. hit rate 12% among 300,000. max response, %. cell reporter, cycloheximide protein synthesis inhibition counterscreen; in the data active = max response mostly above about 13%, no sharp cut-off; inactive = mostly below about 14%; also: read at 38.3 µM for the half of the compounds with a filed dose
# Pf growth 96h = inhibits malaria parasite growth, 96 h; hit rate 6.9% among 320,000; Potency, µM (doses to about 28.7 µM), usual class: inhibitors; P. falciparum luciferase reporter growth, 96 h; AID 504834
#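 96 h incubation, 37 C, 5% CO2, of luciferase-reporter P. falciparum-infected RBCs (2% hematocrit, 0.05% parasitemia final) with test compounds; endpoint luminescence.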
# Pf growth 48h = P. falciparum growth inhibition at 48 hours (one generation) | P. falciparum luciferase growth in erythrocytes, 48 h | Potency, µM (titrated, usually from 28.7 µM), most hits filed as inhibitors | hit rate 5.9% among 310,000 | AID 504832
#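 Parasite viability was followed by luminescence of a genomically integrated firefly luciferase. Cultures held 0.1% parasitemia at 2% hematocrit (final), incubated under 5% CO2 at 37 C.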
# LmPK inh = blocks Leishmania mexicana pyruvate kinase activity | Q27686 | purified LmPK, Kinase-Glo ATP luminescence, 1 h | Potency, µM (series often up to 57.5 µM), hits mostly inhibitors | hit rate 0.37% among 290,000 | AID 1721
# Target sequence (Q27686 whole entry, looked up): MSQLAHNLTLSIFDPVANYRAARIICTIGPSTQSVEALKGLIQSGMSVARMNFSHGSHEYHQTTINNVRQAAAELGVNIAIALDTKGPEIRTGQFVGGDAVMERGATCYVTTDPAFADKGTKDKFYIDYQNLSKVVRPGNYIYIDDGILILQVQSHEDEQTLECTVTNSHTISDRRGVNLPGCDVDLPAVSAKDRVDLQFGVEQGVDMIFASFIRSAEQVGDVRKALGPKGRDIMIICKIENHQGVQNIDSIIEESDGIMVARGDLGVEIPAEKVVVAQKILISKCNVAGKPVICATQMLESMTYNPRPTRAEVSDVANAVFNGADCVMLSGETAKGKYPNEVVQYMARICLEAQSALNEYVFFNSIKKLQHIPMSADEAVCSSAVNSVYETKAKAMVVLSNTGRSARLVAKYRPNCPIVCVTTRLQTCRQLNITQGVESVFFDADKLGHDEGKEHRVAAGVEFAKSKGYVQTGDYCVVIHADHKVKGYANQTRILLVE
#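 Purified LmPK (0.1 nM) with 0.5 mM PEP and 0.1 mM ADP in imidazole buffer pH 7.2 with MgCl2/KCl, 1 h at room temperature. ATP formed was read by luciferase luminescence and normalized to no-enzyme and uninhibited controls.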
# A number is an active result; – = inactive; ? = inconclusive; · = no result shown. In the library only some 22% were active in any assay of this set; here they are far more common. Unless noted, calls follow the shape of the dose curve; as a rule, active = well fitted inhibition curve with a large enough effect; inconclusive = small, poorly fitted or top-dose-only effect, or another doubt; inactive = no such curve, though single readings can be large or run the other way.
SMILES,Shiga toxin inh,Cycloheximide cs,Pf growth 96h,Pf growth 48h,LmPK inh
CCCCc1ccc(NC(=S)NN2CCOCC2)cc1,110.6,67.3,–,–,–
COc1cc(C(CCN2CCCC2)c2c(OC)cc(OC)c3ccc(=O)oc23)cc(OC)c1OC (centres undefined),–,–,10µM,?,–
CC(C)CC(=O)OCc1cn(-c2ccccc2)nn1,53,23,–,–,–
O=C(NNC(=O)c1ccco1)c1cccc([N+](=O)[O-])c1,–,–,–,–,–
CCN(CC)S(=O)(=O)c1ccc(/C=C/C(=O)N(c2ccccn2)C2CCCCC2)cc1,–,–,4.7µM,–,–
O=C(c1ccc(C(F)(F)F)cc1)N1CCC(=O)N(C(COCc2ccccc2)Cc2ccccc2)CC1 (centres undefined),–,–,8.3µM,?,–
COc1ccc2oc(C(=O)NCCC(C)C)c(C)c2c1,–,58,–,–,–
CCOC(=O)N1CCN(C(=O)/C=C/c2ccc(C(C)(C)C)cc2)CC1,–,–,–,–,–
COc1ccc(/C=C/C(=O)NCc2ccccn2)cc1OC,–,–,–,?,–
Cc1ccc(S(=O)(=O)Nc2ccc(Br)cc2C(NCC(=O)O)c2ccccc2)cc1 (centres undefined),–,–,–,–,–
COc1cc(/C=N/N=C(\N)c2nonc2N)ccc1O,61,24,–,–,–
Cc1nn(-c2ccccc2)c(C)c1NC(=O)COC(=O)c1cccc(OC(F)F)c1,·,·,–,–,·
O=C(NC1CCCCC1)C(c1ccncc1)N(Cc1ccccc1)C(=O)c1ccc(-c2ccccc2)[nH]1 (centres undefined),–,–,–,?,–
Cc1nc(N2CCC3(CC2)OCCO3)c2nnn(Cc3ccccc3F)c2n1,57,43,–,·,–
COc1ccc(CCC(=O)N2CCN(c3ccccc3)CC2)cc1OC,–,–,–,–,–
O=C(CNc1ccc(Br)cc1)c1ccc(O)cc1,93,39,–,–,–
COCC1CCN(C(=O)C2CCC(=O)N(C3CCCCCC3)C2)CC1 (centres undefined),–,–,?,–,–
CC(=O)Nc1ccccc1NC(=O)C/C(C)=N/NC(=O)c1ccc([N+](=O)[O-])c(Cl)c1,–,–,–,–,–
CCCNc1nc2c(c(=O)n(C)c(=O)n2C)n1CCc1ccccc1,–,–,?,–,–
COc1ccc(N(C)S(=O)(=O)c2cccc(C(=O)Nc3cccc(C(=O)NC4CC4)c3)c2)cc1,·,·,15µM,5.2µM,·
O=C(Nc1cccc(S(=O)(=O)N2CCOCC2)c1)c1cc([N+](=O)[O-])ccc1N1CCOCC1,·,·,–,–,·
O=C(CCN1CCN(Cc2ccccc2)CC1)NNC(=O)Nc1cccc(C(F)(F)F)c1,–,–,–,–,–
Cn1cc(CN2CCCC(CO)(Cc3ccccc3)C2)c2ccccc21 (centres undefined),–,–,–,12µM,–
O=C(O)c1cc(-c2c[nH]c3ccccc23)nc2cc3ccccc3cc12,67,36,–,–,–
COc1ccc(NC(=O)CCOc2ccccc2)c(OC)c1,–,20,?,–,–
SMILES,Shiga toxin inh,Cycloheximide cs,Pf growth 96h,Pf growth 48h,LmPK inh
Cc1ccc(NC(=O)NCCCN2CCCC2=O)c(C)c1,–,–,?,–,–
O=C(CI)Nc1cccc2cccnc12,–,–,·,·,·
CC1CCCCC1NCC(=O)Nc1ccccc1-c1ccccc1 (centres undefined),–,–,14.7µM,?,–
C1CCCCCC(NCCN2CCNCC2)CCCCC1,–,–,?,?,–
CCOCCCN(C(=O)c1snc(C(N)=O)c1N)C(C(=O)NCCC(C)C)c1ccc(Cl)cc1 (centres undefined),–,–,–,?,–
CNC(=O)c1cccc(NC(=O)CCCNC(=O)c2ccc(Cl)cc2)c1,–,–,–,–,–
CCOC(=O)C1(CCc2ccccc2)CCN(C(=O)CCc2cnccn2)CC1,55.0,23.9,–,?,–
CCc1ccc(C(=O)NNc2ccccc2F)cc1,71,36,–,–,–
O=C(Nc1ccc2c(c1)OCCO2)C1CC(c2ccccc2Cl)=NO1 (centres undefined),117,61,–,–,–
CC1CC(C)CN(CCOc2cccc(Cl)c2Cl)C1 (centres undefined),–,–,–,?,–

# Compound activity deposited in PubChem BioAssay by National Center for Advancing Translational Sciences (NCATS).
